# Measurements from PubChem BioAssay AID1851 (National Center for Advancing Translational Sciences (NCATS), 2009).
# Several values for one entry are separate records, joined by “and”; a condition that tells them apart may be missing. Identical values can stand only once. About 5,700 (36%) of roughly 16,000 compounds were called active. Inconclusive results (about 24%) are left out. This is one part of the list. Unmarked numbers belong to inactive results. The call rests on the fitted dose curve; in most records, active means well fitted curve in the direction sought with a large enough effect; inconclusive means small, poorly fitted or top-dose-only effect, or effect the other way; inactive means no such curve, though single readings can be large or run the other way. Peptide text beside a SMILES is read from it. * marks the point of attachment. PhAc = O=C(Cc1ccccc1)*; OBn = c1ccc(CO*)cc1
# Biological target: Cytochrome P450 1A2 (Homo sapiens) (UniProt P05177)
# Assay: Cytochrome panel assay with activity outcomes
# Conditions: recombinant CYP, pro-luciferin dealkylation, luminescence, p450-cyp1a2; series mostly up to 57.1 µM
# On the % scale 0 is the no-effect control and ±100 the full control effect.
# Chain of Cytochrome P450 1A2 (Homo sapiens) (P05177 whole entry, looked up): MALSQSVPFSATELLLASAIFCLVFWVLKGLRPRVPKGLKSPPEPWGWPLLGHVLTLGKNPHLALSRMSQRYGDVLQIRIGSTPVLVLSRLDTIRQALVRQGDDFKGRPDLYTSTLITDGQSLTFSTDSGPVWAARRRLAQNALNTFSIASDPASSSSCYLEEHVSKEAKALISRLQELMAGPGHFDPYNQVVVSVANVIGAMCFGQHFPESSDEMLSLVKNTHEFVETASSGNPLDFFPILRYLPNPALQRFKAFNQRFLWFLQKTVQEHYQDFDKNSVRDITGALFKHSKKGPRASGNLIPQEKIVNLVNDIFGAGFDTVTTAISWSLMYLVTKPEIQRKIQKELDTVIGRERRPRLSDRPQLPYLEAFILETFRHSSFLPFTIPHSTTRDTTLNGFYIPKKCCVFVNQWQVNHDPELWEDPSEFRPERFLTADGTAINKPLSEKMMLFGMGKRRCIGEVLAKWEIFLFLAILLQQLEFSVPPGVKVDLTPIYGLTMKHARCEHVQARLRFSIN
Compound,AC50,"activity, negative = inhibition"
CN(C)c1ncnc2ccc(-c3ccccc3C#N)cc12,398 nM (active),–
COc1ccc(CNc2nc3nc4c(c(=O)n3[nH]2)CCC4)cc1,inactive,–
CC1(C)CCC(NC(=O)[C@H](N)CCC(=O)O)CC1,inactive,–
Cc1cnc(CNc2nc(-c3ccc4c(c3)OCO4)nc3ccccc23)cn1,2000 nM (active),–
Cc1ccc(-n2[nH]c(=O)c3cccnc32)cc1,2510 nM (active),–
CCc1cccc2c(C=C(C#N)C#N)cn(CC(=O)N3CCCC3)c12,inactive,–
N#CC1(Nc2ccc(-c3ccc(NC4(C#N)CCCC4)cc3)cc2)CCCC1,3160 nM (active),–
O=C(c1cc(C(F)(F)F)cc(C(F)(F)F)c1)N1CCC2(CC1)CCN(c1ncccn1)CC2,inactive,–
CN(C)Cc1ccccc1-c1cc(NC2CC2)ncn1,12600 nM (active),–
CN(C)/C(CN1CCN(C=O)CC1)=C1\N=C(c2ccccc2)OC1=O,14100 nM (active),–
Cn1cccc1C(=O)N1CCC2(CC1)CCN(c1ncccn1)CC2,inactive,–
O=C(CNC(=O)Cc1ccccc1)NCC(=O)OCc1ccccc1 (PhAc-Gly-Gly-OBn),inactive,–
Cc1ccc(S(=O)(=O)c2c(C)nn(C(C)(C)C)c2OC(=O)c2cccs2)cc1,inactive,–
Cc1nc2cnc(N3CCN(C)CC3)nc2n(Cc2ccc(F)cc2)c1=O,inactive,–
COc1cc(NC(=S)NC(=O)c2c(OC)cccc2OC)ccc1NC(=O)c1cccs1,inactive,–
COc1ccc(C(=O)N2CCC3(CCN(C(=O)Nc4cccc(F)c4)CC3)CC2)cc1,inactive,–
CCN(CC)CCNC(=O)c1cc(S(C)(=O)=O)ccc1OC,inactive,–
CCOc1cc2[nH]c(=O)n(CCC(=O)NCc3ccc(OC)cc3)c(=O)c2cc1OCC,inactive,–
O=C(O)/C(=C\c1ccccc1)Cc1ccccc1,–,-18.4% [at 11.4 µM]

Compound,AC50,"activity, negative = inhibition"
O=C(O)CCCSc1ccccc1,–,-11.7% [at 11.4 µM]
Cc1ccc(C2C(C=Nc3c(C)n(C)n(-c4ccccc4)c3=O)=C(c3ccccc3)Oc3ccccc32)cc1 (configuration not stated),inactive,–
S=c1[nH]nc(-c2ccncc2)n1CC1CCCO1 (configuration not stated),inactive,–
CSc1nc(O)c(Cc2ccccc2)c(=O)[nH]1,inactive,–
C#CCCCO/N=C1/C[C@@H](O)[C@@H](O)[C@@H]2[C@@H]3C(=O)N(C4CCCCC4)C(=O)[C@H]3CC[C@@H]12,–,1.04% [at 11.4 µM]
O=C(/C=C/c1ccc(Cl)cc1)NCCSc1ccccc1,1580 nM (active),–
CS(=O)(=O)c1nc(-c2ccccc2)cc(-c2ccccc2)c1C#N,891 nM (active),–
CN(C)C(=O)c1ccc(-c2cncnc2NCCN2CCOCC2)cc1,inactive,–
Cc1nc(N=Nc2ccc(S(=O)(=O)O)cc2S(=O)(=O)O)c(COP(=O)(O)O)c(C=O)c1O,inactive,–
O=C(c1csnn1)N1CCC[C@@]2(CCN(Cc3nccs3)C2)C1,inactive,–
COC(=O)N1CCC2(CC1)CN(C(=O)Nc1cccc(F)c1)C2,inactive,–
COc1ccc(NC(=O)C2CC(=O)NC3=C2C(=O)CC(C)(C)C3)cc1 (configuration not stated),inactive,–
COCn1c2ccccc2c2nnc(C(C)=O)nc21,–,-3.08% [at 11.4 µM] and -1.56% [at 11.4 µM]
CNc1nc(-c2ccccc2OC)nc2ccccc12,398 nM (active),–
CC(C)[C@H](N)c1nnc(SCc2ccc(Cl)cc2)o1,794 nM (active),–
CCNc1ncc2nc(-c3cn(C)c4ccccc34)c(=O)n(Cc3cccs3)c2n1,6310 nM (active),–
O=c1c(-c2ccc(F)cc2)nc2cnc(N3CCNCC3)nc2n1C1CC1,2510 nM (active),–
CC1=NN(c2ccc(S(=O)(=O)O)cc2)C(=O)/C1=C\c1ccc(Cl)cc1,–,-8.89% [at 2.29 µM]
Cc1cnc(CNc2ncnc3ccc(-c4cccc(C#N)c4)cc23)cn1,398 nM (active),–

Compound,AC50,"activity, negative = inhibition"
Cc1noc(C)c1C(=O)N1CCC2(CCCN(Cc3ccc(C#N)cc3)C2)CC1,inactive,–
Cc1ccc(-n2c(CCC(=O)O)ccc2-c2cccs2)cc1C,14100 nM (active),–
CCCCCCCCC(=O)N/N=C/c1ccccn1,4470 nM (active),–
CO[C@@H]1COC(=O)[C@H]2CCCN2C(=O)[C@@H](C)COC(=O)CCC[C@H]1C,–,6.36% [at 11.4 µM]
CCOC(=O)c1c(C)nc2c(c1-c1ccccc1)C(=O)CC(C)(C)C2,14100 nM (active),–
O=C(/C=C/c1cccc(Cl)c1)Nc1ccncc1,2000 nM (active),–
NC(=O)c1nnn(Cc2cc(Cl)c(C(=O)c3ccc(Cl)cc3)c(Cl)c2)c1N,–,-2.19% [at 2.29 µM]
O=C(O)[C@@H](O)[C@@H](O)[C@@H](O)[C@@H](O)C(=O)O (tested in a mixture with another compound),inactive,–
O=c1c(-c2nc3ccccc3s2)cccn1Cc1ccccc1,1780 nM (active),–
O=C(O)c1cccnc1SCC(=O)N1CCCCCC1,inactive,–
Cn1c(=O)c(-c2ccc(F)c(F)c2)nc2cncnc21,158 nM (active),–
CCOC(=O)C1CCN(Cc2cnc(Oc3ccc(OC)cc3)s2)CC1,inactive,–
Cc1cc(N2CCOCC2)ncc1[N+](=O)[O-],10000 nM (active),–
COc1ccc(Cl)cc1N=Nc1ncc[nH]1,631 nM (active),–
Cn1c(=O)c2[nH]cnc2n(C)c1=O,–,-18.4% [at 25.6 µM]
CSc1nc(C2CC2)cc(-c2cccs2)c1C#N,316 nM (active),–
C[C@H](N)CCCC(C)(C)O,inactive,–
Cc1noc(C)c1-c1cc(N2CCN(C)CC2)ncn1,10000 nM (active),–
CCCCCCCCCCC/C=C\C(C)(C)/C=C\CCCC(=O)O,39800 nM (active),–
